In PubChem BioAssay (EPA / NIEHS):
“And” between values parts separate entries of the source, which are not always exact repeats. Identical values can stand only once. Some structures have more than one record in an assay (separate samples or runs), and their calls can disagree. The source made the active and inactive calls. How the source made its calls: active means hit-call score of the fitted dose curve at least 0.9, where 1 is the maximum; inactive means score below 0.9.

read-out: Epidermal growth factor receptor (EGFR), EGFR (gene 1956); test: BSK_hDFCGF_EGFR: BioMAP Diversity Plus: hDFCGF Assay for Epidermal growth factor receptor (EGFR) Biomarker Activity (AID 2283057); conditions: primary human foreskin fibroblasts; actives raise or lower the signal
Method: BSK_hDFCGF is a cell-based, multiplexed-readout assay that uses foreskin fibroblast, a human skin primary cell, with measurements taken at 24 hours after chemical dosing in a 96-well plate.BSK_hDFCGF_EGFR is an assay component measured in the BSK_hDFCGF assay. It measures EGFR antibody related to regulation of gene expression using ELISA technology.Data from the assay component BSK_hDFCGF_EGFR was analyzed into 1 assay endpoint. This assay endpoint, BSK_hDFCGF_EGFR, was analyzed with bidirectional fitting relative to DMSO as the negative control and baseline of activity. Using a type of binding reporter, gain or loss-of-signal activity can be used to understand changes in the signaling as they relate to the gene EGFR. Furthermore, this assay endpoint can be referred to as a primary readout, because this assay has produced multiple assay endpoints where this one serves a signaling function. To generalize the intended target to other relatable targets, this assay endpoint is annotated to the kinase intended target family, where the subfamily is receptor tyrosine kinase.
The levels of cell surface (or secreted, indicated by the prefix "s") biomarker endpoints were measured by ELISA. Overt cytotoxicity to cells in confluent adherent cultures (all systems other than the BT system) was assessed by measuring total protein levels using sulforhodamine B (SRB) staining in parallel cultures at the time of biomarker measurements, indicated as SRB endpoints. For proliferation assays for adherent cell types, individual cell types are cultured at sub-confluence and relative cell numbers quantified by SRB staining at time points optimized for each system (48 h: 3C and CASM3C systems; 72 h: BT and HDF3CGF systems; 96 h: SAg system). SRB was performed by staining cells with 0.1% SRB after fixation with 10% TCA and reading wells at 560 nm.Viability and proliferation of PBMC (T cells) was quantified by Alamar Blue reduction for the SAg and BT systems. For PBMC viability (referred to as PBMC Cytotoxicity within the assay endpoint names), cells were plated (75,000/well in a 96-well plate) and then chemical samples added for 1 h before addition of activators, SEB and TSST-1 (20 ng/mL final concentration each). Cells were incubated for 90 h. Then, Alamar Blue (20 uL/well) (Invitrogen, Cat DAL1100) was added for 6 h, and the plates were read with a fluorescence microplate reader at 546/580 nm (excitation/emission). For PBMC proliferation, cells were plated and activated as above but incubated for only 16 h prior to addition of Alamar Blue. Plates were read after 6 h.

| SMILES | outcome | AC50 |
| --- | --- | --- |
| COP(=O)(OC)OC=C(Cl)Cl | inactive |  |
| CCCN(CCOc1c(Cl)cc(Cl)cc1Cl)C(=O)n1ccnc1 | inactive |  |
| Cc1[nH]c(=O)n(C(C)(C)C)c(=O)c1Cl | inactive |  |
| CNC(=O)/C=C(\C)OP(=O)(OC)OC | inactive |  |
| Oc1cc(Cl)ccc1Oc1ccc(Cl)cc1Cl | inactive | 5.45 µM (active) and 5.46 µM (active) |
| COC(=O)c1ccccc1S(=O)(=O)NC(=O)N(C)c1nc(C)nc(OC)n1 | inactive |  |
| CCC(C)(NC(=O)c1cc(Cl)c(C)c(Cl)c1)C(=O)CCl (stereo not given) |  | 30.6 µM (active) |
| COc1nn(CSP(=S)(OC)OC)c(=O)s1 | inactive |  |
| Clc1ccccc1-c1nnc(-c2ccccc2Cl)nn1 | inactive |  |
| CCOc1nc(NC)nc(NC(=O)NS(=O)(=O)c2ccccc2C(=O)OC)n1 | inactive |  |
| CC(C)N(C(=O)COc1nnc(C(F)(F)F)s1)c1ccc(F)cc1 | inactive |  |
| CCC(C)(C)C(=O)OC1=C(c2ccc(Cl)cc2Cl)C(=O)OC12CCCCC2 |  | 5.45 µM (active) |
| CC(C)OC(=O)Nc1cccc(Cl)c1 | inactive |  |
| CC(C)(C)C(O)/C(=C\c1ccc(Cl)cc1Cl)n1cncn1 (stereo not given) | inactive |  |
| CCN(CC)C(=O)SCc1ccc(Cl)cc1 | inactive |  |
| CNC(=O)Oc1ccccc1OC(C)C | inactive |  |
| O=C(O)CCCOc1ccc(Cl)cc1Cl | inactive |  |
| COC(=O)c1ccccc1S(=O)(=O)NC(=O)Nc1nc(C)nc(OC)n1 | inactive |  |

| SMILES | outcome | AC50 |
| --- | --- | --- |
| Oc1ccc(Cl)cc1Cc1ccccc1 | inactive | 12.4 µM (active) [middle of 4 runs] |
| CCC(C)Nc1c([N+](=O)[O-])cc(C(C)(C)C)cc1[N+](=O)[O-] (stereo not given) |  | 33 µM (active) |
| CNC(=O)Oc1cccc(N=CN(C)C)c1 | inactive |  |
| CN1CSC(=S)N(C)C1 | inactive |  |
| CC[C@H](C)[C@H]1O[C@]2(C=C[C@@H]1C)C[C@@H]1C[C@@H](C/C=C(\C)[C@@H](O[C@H]3C[C@H](OC)[C@@H](O[C@H]4C[C@H](OC)[C@@H](O)[C@H](C)O4)[C@H](C)O3)[C@@H](C)/C=C/C=C3\CO[C@@H]4[C@H](O)C(C)=C[C@@H](C(=O)O1)[C@]34O)O2 (tested in a mixture with another compound) |  | 5.21 µM (active) |
| OCCOc1ccccc1 | inactive |  |
| N#Cc1c(Cl)c(Cl)c(Cl)c(C#N)c1Cl | inactive |  |
| O=C(O)C(F)(F)C(F)(F)C(F)(F)C(F)(F)C(F)(F)C(F)(F)C(F)(F)F | inactive | 22.4 µM (active) |
| CC1(c2ccc(Oc3ccccc3)cc2)OC(=O)N(Nc2ccccc2)C1=O (stereo not given) | inactive |  |
| O=C(Nc1ccccc1)Nc1cnns1 | inactive |  |
| CCS(=O)(=O)c1cccnc1S(=O)(=O)NC(=O)Nc1nc(OC)cc(OC)n1 | inactive |  |
| CCOC1Oc2ccc(OS(C)(=O)=O)cc2C1(C)C (stereo not given) | inactive |  |
| O=S1OCC2C(CO1)C1(Cl)C(Cl)=C(Cl)C2(Cl)C1(Cl)Cl (stereo not given) | inactive |  |
| O=S(=O)(O)C(F)(F)C(F)(F)C(F)(F)C(F)(F)C(F)(F)C(F)(F)C(F)(F)C(F)(F)F | inactive | 3.97 µM (active) |
| CNC(=O)CSP(=S)(OC)OC | inactive |  |
| O=[N+]([O-])c1c(Cl)c(Cl)c(Cl)c(Cl)c1Cl | inactive |  |
| CCCN(CCC)c1c([N+](=O)[O-])cc(C(F)(F)F)cc1[N+](=O)[O-] | inactive |  |
| O=C(O)COc1ccc(Cl)cc1Cl | inactive |  |
